The results in this text go back to PubChem BioAssay.

The structures appear in SMILES notation. Unmarked numbers belong to inactive results. For some assays here: Potency and affinity values are given separately. The source made the active and inactive calls. Unless noted, how the calls were made is not given here.

Experiment [1] can be described thus: antimalarial activity against Dd2 strain (AID 2302;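 active means growth inhibition above 50% at the single 2 µM test dose, taken to imply half-maximal potency below 2 µM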;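 further: 0% = DMSO untreated growth and 100% = chloroquine plus artemisinin killed control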). Conditions: P. falciparum Dd2 in RBCs, LDH growth readout, 72 h; at 2 µM; active compounds read high.
Experiment [2] is described as follows: human hepatoma cell viability loss – ATP luminescence, cytotoxicity control for P. falciparum antimalarial project, primary screen (AID 2303;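 active means inhibition above 50%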;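 further: 0% = DMSO wells and 100% = digitonin-killed cells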). To be noted: HepG2 viability, 24-48 h, at 10 µM, active compounds read high.
Experiment [3] addresses L-lactate dehydrogenase (Plasmodium falciparum (isolate CDC / Honduras)) (UniProt Q27743). Briefly: PfLDH activity inhibition – cell lysate, 3D7 strain, counter-screen for P. falciparum growth inhibition project (AID 2304).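 Further: 0% = vehicle and 100% = reference inhibitor.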 Conditions: P. falciparum 3D7 crude extract, LDH APAD/NBT absorbance; at 2 µM; active compounds read high. A general note: A counterscreen serves to expose hits that act by an unwanted route or on another target.

The nature of experiment [4]: inhibition of 3D7 malaria parasite growth – strain 3D7 (AID 2306).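 Further: 0% = DMSO wells and 100% = chloroquine plus artemisinin control wells.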 To be noted: P. falciparum 3D7 erythrocytic growth, LDH absorbance, 72 h; at 2 µM; active compounds read high.
The target of experiment [5] is Calcium-dependent protein kinase 1 (Plasmodium falciparum (isolate 3D7)) (UniProt P62344). Briefly: PfCDPK1 kinase inhibitors, biochemical, TCAMS library (AID 1159585; cut-off not given, nearly all actives have IC50 up to about 0.98 µM;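 further: inhibitors leave more ATP so luminescence rises with inhibition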). To be noted: recombinant PfCDPK1, Kinase-Glo ATP depletion luminescence. For orientation: In Kinase-Glo more light means more ATP remaining.
Experiment [6] deals with Plasmodium falciparum protein kinase 6 (PK6, PF3D7_1337100) (UniProt Q8IDW1). Briefly: PfPK6 kinase inhibitors, biochemical, TCAMS library (AID 1159586). Conditions: recombinant PfPK6, Kinase-Glo ATP depletion luminescence.
Experiment [7] addresses Protein kinase 7 (PK7), Plasmodium falciparum 3D7 (PF3D7_0213400) (UniProt Q7YTF7). Briefly: inhibition of Plasmodium PK7 catalytic activity – biochemical, TCAMS antimalarial set, Kinase-Glo luminescence (AID 1159587). Conditions: recombinant PfPK7, Kinase-Glo ATP depletion luminescence.
The target of experiment [8] is Calcium-dependent protein kinase 4 (Plasmodium falciparum (isolate 3D7)) (UniProt Q8IBS5). Briefly: PfCDPK4 kinase inhibitors, biochemical, TCAMS library (AID 1159588; cut-off not given, nearly all actives have IC50 up to about 0.91 µM). Conditions: recombinant PfCDPK4, Kinase-Glo ATP depletion luminescence.
Calcium-dependent protein kinase 4 (Plasmodium falciparum (isolate 3D7)), sequence (Q8IBS5 whole entry, looked up): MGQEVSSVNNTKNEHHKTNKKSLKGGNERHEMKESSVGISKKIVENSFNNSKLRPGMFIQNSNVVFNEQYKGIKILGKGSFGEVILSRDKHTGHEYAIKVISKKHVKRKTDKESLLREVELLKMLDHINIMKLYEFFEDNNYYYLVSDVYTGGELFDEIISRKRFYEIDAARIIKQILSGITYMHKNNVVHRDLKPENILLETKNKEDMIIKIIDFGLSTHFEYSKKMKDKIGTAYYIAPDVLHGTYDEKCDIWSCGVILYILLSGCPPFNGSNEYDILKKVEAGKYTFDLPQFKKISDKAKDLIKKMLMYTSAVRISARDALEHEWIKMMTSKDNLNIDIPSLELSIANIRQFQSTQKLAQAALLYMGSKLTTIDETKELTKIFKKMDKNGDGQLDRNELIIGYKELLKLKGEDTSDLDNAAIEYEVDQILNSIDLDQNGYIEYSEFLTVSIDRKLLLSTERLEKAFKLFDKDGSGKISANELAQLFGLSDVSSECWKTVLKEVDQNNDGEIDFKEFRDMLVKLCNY

Protein kinase 7 (PK7), Plasmodium falciparum 3D7 (PF3D7_0213400), sequence (Q7YTF7 1-343): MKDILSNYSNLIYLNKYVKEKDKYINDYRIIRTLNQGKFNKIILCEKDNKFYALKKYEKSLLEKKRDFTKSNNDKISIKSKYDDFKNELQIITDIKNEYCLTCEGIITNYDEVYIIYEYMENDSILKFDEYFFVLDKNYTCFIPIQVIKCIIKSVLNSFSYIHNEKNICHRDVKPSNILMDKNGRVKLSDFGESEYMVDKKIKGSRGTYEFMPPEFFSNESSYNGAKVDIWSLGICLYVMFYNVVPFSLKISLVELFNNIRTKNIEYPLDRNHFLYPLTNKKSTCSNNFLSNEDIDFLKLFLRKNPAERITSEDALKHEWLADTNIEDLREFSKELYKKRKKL
Plasmodium falciparum protein kinase 6 (PK6, PF3D7_1337100), sequence (Q8IDW1 1-305): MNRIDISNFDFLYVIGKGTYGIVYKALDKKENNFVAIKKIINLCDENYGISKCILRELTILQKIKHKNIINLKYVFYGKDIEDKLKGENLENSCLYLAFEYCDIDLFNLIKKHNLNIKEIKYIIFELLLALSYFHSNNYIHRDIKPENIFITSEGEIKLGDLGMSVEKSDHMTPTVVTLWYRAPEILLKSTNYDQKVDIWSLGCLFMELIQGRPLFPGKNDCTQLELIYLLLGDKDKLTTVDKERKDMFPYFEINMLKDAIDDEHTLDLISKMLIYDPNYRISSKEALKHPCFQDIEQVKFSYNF
Calcium-dependent protein kinase 1 (Plasmodium falciparum (isolate 3D7)), sequence (P62344 whole entry, looked up): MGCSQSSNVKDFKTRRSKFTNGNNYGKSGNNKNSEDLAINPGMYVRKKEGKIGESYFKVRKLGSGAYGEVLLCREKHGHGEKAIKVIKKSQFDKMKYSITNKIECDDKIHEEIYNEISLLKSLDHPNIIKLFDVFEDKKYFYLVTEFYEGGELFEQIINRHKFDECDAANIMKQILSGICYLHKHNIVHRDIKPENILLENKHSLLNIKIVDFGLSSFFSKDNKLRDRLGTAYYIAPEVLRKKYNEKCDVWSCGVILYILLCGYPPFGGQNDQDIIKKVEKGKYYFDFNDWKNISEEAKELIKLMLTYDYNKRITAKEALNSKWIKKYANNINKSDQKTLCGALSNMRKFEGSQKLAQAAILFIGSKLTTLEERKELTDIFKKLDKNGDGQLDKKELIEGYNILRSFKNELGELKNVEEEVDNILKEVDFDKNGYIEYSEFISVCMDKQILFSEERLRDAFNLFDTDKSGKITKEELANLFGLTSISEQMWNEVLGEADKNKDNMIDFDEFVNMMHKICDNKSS
L-lactate dehydrogenase (Plasmodium falciparum (isolate CDC / Honduras)), sequence (Q27743 whole entry, looked up): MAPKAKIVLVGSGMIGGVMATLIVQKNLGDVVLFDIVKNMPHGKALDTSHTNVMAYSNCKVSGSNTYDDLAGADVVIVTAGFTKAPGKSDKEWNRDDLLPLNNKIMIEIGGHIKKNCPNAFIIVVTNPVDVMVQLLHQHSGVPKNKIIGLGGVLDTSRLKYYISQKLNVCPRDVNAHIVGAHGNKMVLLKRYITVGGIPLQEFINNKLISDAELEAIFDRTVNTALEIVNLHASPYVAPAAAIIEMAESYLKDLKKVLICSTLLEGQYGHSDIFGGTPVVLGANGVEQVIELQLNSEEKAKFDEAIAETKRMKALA

As to `CCc1nc(N)nc(N)c1-c1ccc(C(C)(C)C)cc1`, the growth inhibition in experiment [1] was -5%; in experiment [4], 94% (active). Besides, the inhibition in experiment [2] was 27%; in experiment [3], -7%. In addition, the outcome in experiment [5], in experiment [6], in experiment [7] and in experiment [8] was inactive.
As to `CC(C)c1ccc(NC(=O)Nc2ccc(Cn3ncc(N4CCCNCC4)c(Cl)c3=O)cc2)cc1`, the growth inhibition was 27% in experiment [1] and 85% (active) in experiment [4]. The figures for the inhibition in experiment [2] and in experiment [3] were 11% and 2%, respectively. Also, the result in experiment [5], in experiment [6], in experiment [7] and in experiment [8] was inactive.
Regarding `COc1ccc2ccccc2c1C=NNc1cc(C)nc2c(C)cccc12`, the growth inhibition was 94% (active) in experiment [1] and 102% (active) in experiment [4]. Besides, the inhibition in experiment [2] is -3%; in experiment [3] it was -4%. In addition, the result in experiment [5], in experiment [6], in experiment [7] and in experiment [8] was inactive.
For `CCc1c(CCNCCCCCCNCCc2ccc([N+](=O)[O-])cc2)ccc(OC)c1OC`, the growth inhibition in experiment [1] was 2%; in experiment [4], 101% (active). Moreover, the inhibition is 35% in experiment [2] and 6% in experiment [3]. Moreover, the outcome in experiment [5], in experiment [6], in experiment [7] and in experiment [8] was inactive.
`COc1ccc(CN2CCC(CN3CC4(OC3=O)c3ccccc3-c3ccccc34)C2)c(O)c1` (configuration not stated): the growth inhibition in experiment [1] is 79% (active); in experiment [4], 101% (active). In addition, the inhibition in experiment [2] was 22%; in experiment [3], -7%. The result in experiment [5], in experiment [6], in experiment [7] and in experiment [8] was inactive.
Turning to `Cc1ccc(CNC(=O)c2cc3c(=O)n4cccc(C)c4nc3n(CCN3CCOCC3)c2=N)cc1`, the growth inhibition is 21% in experiment [1] and 97% (active) in experiment [4]. Also, the inhibition in experiment [2] is 31%; in experiment [3] it was -6%. For the same molecule, the result in experiment [5], in experiment [6], in experiment [7] and in experiment [8] was inactive.
In the case of `CCC(=O)Nc1ccc(Nc2nc(C)cc(N3CCCC3)n2)cc1`, the growth inhibition in experiment [1] is 2%; in experiment [4], 91% (active). In addition, the inhibition is 34% in experiment [2] and -2% in experiment [3]. The result in experiment [5], in experiment [6], in experiment [7] and in experiment [8] was inactive.
`CC(Sc1nc2sccc2c(=O)n1C)C(=O)Nc1ccc2c(c1)OCO2` (configuration not stated): the growth inhibition in experiment [1] and in experiment [4] was 100% (active) in each case. Also, the inhibition is 5% in experiment [2] and 4% in experiment [3]. The result in experiment [5], in experiment [6], in experiment [7] and in experiment [8] was inactive.
As to `COc1ccc(NC(=O)c2cn(-c3ccc(C(C)(C)C)cc3)nc2C)cc1N1CCN(C)CC1`, the results for the growth inhibition in experiment [1] and in experiment [4] were 71% (active) and 96% (active), respectively. Further, the values for the inhibition in experiment [2] and in experiment [3] were 33% and 0%, respectively. In addition, the result in experiment [5], in experiment [6], in experiment [7] and in experiment [8] was inactive.
`Oc1ccc2[nH]c(-c3cccs3)nc2c1CN1CCC(O)(c2ccccc2)CC1`: the results for the growth inhibition in experiment [1] and in experiment [4] were 69% (active) and 93% (active), respectively. The values for the inhibition in experiment [2] and in experiment [3] were 10% and -1%, respectively. For the same molecule, the outcome in experiment [5], in experiment [6], in experiment [7] and in experiment [8] was inactive.
As to `O=C(NC1CCC(N2CCN(c3cccc(C(F)(F)F)c3)CC2)CC1)c1cc2ccccc2[nH]1` (configuration not stated), the growth inhibition in experiment [1] was 22%; in experiment [4], 99% (active). The inhibition in experiment [2] was 23%; in experiment [3], 0%. In addition, the outcome in experiment [5], in experiment [6], in experiment [7] and in experiment [8] was inactive.
With `Nc1nccc2ccc(-c3ccc(NC(=O)Nc4cc(C(F)(F)F)ccc4F)cc3)cc12`, the figures for the growth inhibition in experiment [1] and in experiment [4] were 100% (active) and 101% (active), respectively. Further, the values for the inhibition in experiment [2] and in experiment [3] were 99% (active) and -3%, respectively. For the same molecule, the outcome in experiment [5], in experiment [6], in experiment [7] and in experiment [8] was inactive.
As for `O=C(CCc1cnc[nH]1)Nc1cccc(-c2cccc(-c3nc4ccc(C(F)(F)F)cc4[nH]3)c2)c1`, the growth inhibition in experiment [1] is 99% (active); in experiment [4], 101% (active). For the same molecule, the inhibition in experiment [2] is 17%; in experiment [3], 7%. Further, the result in experiment [5], in experiment [6], in experiment [7] and in experiment [8] was inactive.
`Cc1ccc(S(=O)(=O)N2CCN(C(=O)c3cc(-c4ccccc4)n[nH]3)CC2)cc1`: the growth inhibition in experiment [1] was 88% (active); in experiment [4], 91% (active). Also, the values for the inhibition in experiment [2] and in experiment [3] were -8% and -7%, respectively. Also, the result in experiment [5], in experiment [6], in experiment [7] and in experiment [8] was inactive.
`COc1ccccc1-c1ccc(CNC(=O)C(CN2CCN(C)CC2)c2ccccc2)cc1` (configuration not stated): the growth inhibition in experiment [1] is 4%; in experiment [4] it was 90% (active). Also, the inhibition in experiment [2] is 3%; in experiment [3] it was 2%. Further, the result in experiment [5], in experiment [6], in experiment [7] and in experiment [8] was inactive.
In the case of `Oc1ccc(Cl)cc1Nc1nc(C(F)(F)F)nc2ccccc12`, the growth inhibition in experiment [1] was 63% (active); in experiment [4], 86% (active). The inhibition is 16% in experiment [2] and 5% in experiment [3]. Further, the result in experiment [5], in experiment [6], in experiment [7] and in experiment [8] was inactive.
On to `COc1c(OC)c(OC)c2ccccc2c1CNCCCCCCNCc1c(OC)c(OC)c(OC)c2ccccc12`, for which the growth inhibition in experiment [1] was 71% (active); in experiment [4], 100% (active). In addition, the inhibition in experiment [2] is 99% (active); in experiment [3], 3%. For the same molecule, the result in experiment [5], in experiment [6], in experiment [7] and in experiment [8] was inactive.
`CC1(C)N=C(N)N=C(N)N1OCc1cc(Cl)c(CON2C(N)=NC(N)=NC2(C)C)cc1Cl`: the growth inhibition was 77% (active) in experiment [1] and 94% (active) in experiment [4]. The inhibition in experiment [2] was 21%; in experiment [3], 3%. For the same molecule, the outcome in experiment [5], in experiment [6], in experiment [7] and in experiment [8] was inactive.
Consider `CCOc1ccc(CCCON2C(N)=NC(N)=NC2(C)C)cc1`, for which the growth inhibition in experiment [1] and in experiment [4] was 93% (active) throughout. In addition, the inhibition is 65% (active) in experiment [2] and 0% in experiment [3]. Further, the outcome in experiment [5], in experiment [6], in experiment [7] and in experiment [8] was inactive.

A word on the inhibition: it is the drop in the measured response relative to a control, in per cent.
